Experimental data published in PubChem BioAssay (Tox21).
Results filed as inconclusive are left out. Calls of active or inactive are those of the source. Unless noted, calls come from the whole dose curve; as a rule, active = well fitted curve in the direction sought with a large enough effect in the repeat runs; inconclusive = weak or mixed curves; inactive = no such curve, though single readings can be large; an effect the other way counts as inactive or inconclusive.

Legend:
[1] = A CellTox Green Cytotoxicity Assay to monitor cytotoxicity in HepG2 cells - 16 hour (AID 1224876); note: nearly all actives have a fitted effect of over 45% in size
Procedure, shortened: (§1)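 HepG2 cells were seeded together with the CellTox Green dye at 600 cells/well, left 5 h at 37 C/5% CO2, then given compounds in DMSO. Fluorescence from dye bound to dead-cell DNA was read repeatedly over 40 h of treatment at 37 C.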

[2] = qHTS RealTime-Glo MT Cell Viability Assay in HepG2 cells - 32 hour (AID 1224877); note: nearly all actives have a fitted effect of over 55% in size
Procedure, shortened: (§2)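 Luminescence read-out: viable HepG2 cells reduce a prosubstrate to a NanoLuc substrate, giving a signal proportional to live cell number. Reads taken at 0, 8, 16, 24, 32 and 40 h of compound exposure at 37 C.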

[3] = A CellTox Green Cytotoxicity Assay to monitor cytotoxicity in HepG2 cells - 24 hour (AID 1224878); note: nearly all actives have a fitted effect of over 45% in size
Procedure, shortened: as §1

[4] = A CellTox Green Cytotoxicity Assay to monitor cytotoxicity in HepG2 cells - 40 hour (AID 1224879); note: nearly all actives have a fitted effect of over 40% in size
Procedure, shortened: as §1

[5] = qHTS RealTime-Glo MT Cell Viability Assay in HEK293 cells - 0 hour (AID 1224880); note: top concentration of the series differs between compounds; nearly all actives have a fitted effect of over 45% in size
Procedure, shortened: (§3)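 HEK293 cells mixed with RealTime-Glo reagents (NanoLuc plus cell-permeant prosubstrate) at 600 cells/well, preincubated 5 h at 37 C/5% CO2, then given 23 nL compound in DMSO. Nonlytic luminescence from viable cells was read at 0, 8, 16, 24, 32 and 40 h.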

[6] = A CellTox Green Cytotoxicity Assay to monitor cytotoxicity in HEK293 cells - 32 hour (AID 1224881); note: nearly all actives have a fitted effect of over 40% in size
Procedure, shortened: (§4)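 HEK293 cells premixed with CellTox Green dye were seeded at 600 cells/well and left 5 h at 37 C/5% CO2 before pin transfer of 23 nL compound in DMSO. Fluorescence from dye bound to dead-cell DNA was read during 40 h treatment.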

[7] = A CellTox Green Cytotoxicity Assay to monitor cytotoxicity in HepG2 cells - 0 hour (AID 1224882); note: nearly all actives have a fitted effect of over 35% in size
Procedure, shortened: as §1

[8] = A CellTox Green Cytotoxicity Assay to monitor cytotoxicity in HepG2 cells - 32 hour (AID 1224883); note: nearly all actives have a fitted effect of over 50% in size
Procedure, shortened: as §1

[9] = A CellTox Green Cytotoxicity Assay to monitor cytotoxicity in HEK293 cells - 8 hour (AID 1224884); note: nearly all actives have a fitted effect of over 35% in size
Procedure, shortened: as §4

[10] = qHTS RealTime-Glo MT Cell Viability Assay in HepG2 cells - 16 hour (AID 1224885); note: nearly all actives have a fitted effect of over 50% in size
Procedure, shortened: as §2

[11] = qHTS RealTime-Glo MT Cell Viability Assay in HEK293 cells - 24 hour (AID 1224886); note: top concentration of the series differs between compounds; nearly all actives have a fitted effect of over 50% in size
Procedure, shortened: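 Nonlytic real-time viability readout: viable cells convert prosubstrate to NanoLuc substrate, giving luminescence proportional to live cell number. HEK293, 600 cells/well, compound added after 5 h, continuous culture at 37 C.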

[12] = qHTS RealTime-Glo MT Cell Viability Assay in HEK293 cells - 8 hour (AID 1224887); note: top concentration of the series differs between compounds; nearly all actives have a fitted effect of over 50% in size
Procedure, shortened: as §3

[13] = A CellTox Green Cytotoxicity Assay to monitor cytotoxicity in HEK293 cells - 16 hour (AID 1224888); note: nearly all actives have a fitted effect of over 35% in size
Procedure, shortened: as §4

[14] = qHTS RealTime-Glo MT Cell Viability Assay in HepG2 cells - 0 hour (AID 1224889); note: nearly all actives have a fitted effect of over 50% in size
Procedure, shortened: as §2

[15] = A CellTox Green Cytotoxicity Assay to monitor cytotoxicity in HepG2 cells - 8 hour (AID 1224890); note: nearly all actives have a fitted effect of over 45% in size
Procedure, shortened: as §1

[16] = qHTS assay to identify small molecule antagonists of the androgen receptor (AR) signaling pathway using the MDA cell line in the presence of 0.5 nM R1881 - cell viability counter screen (AID 1259242); note: nearly all actives have a fitted effect of over 45% in size
Procedure, shortened: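 MDA-kb2 cells (human breast carcinoma, stably carrying MMTV-luciferase reporter) were exposed to compounds with 0.5 nM R1881 (final) for 16 hr at 37C, 0% CO2; viability then read as live-cell protease fluorescence (CellTiter-Fluor, 30 min) in the same wells.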

[17] = molecular target: Estrogen receptor (Homo sapiens) (UniProt P03372); test: qHTS assay to identify small molecule antagonists of the estrogen receptor alpha (ER-alpha) signaling pathway using the BG1 cell line in the presence of 0.1 nM 17-beta-estradiol (AID 1259244); note: nearly all actives have a fitted effect of over 50% in size
Estrogen receptor (Homo sapiens), sequence (P03372 whole entry, looked up): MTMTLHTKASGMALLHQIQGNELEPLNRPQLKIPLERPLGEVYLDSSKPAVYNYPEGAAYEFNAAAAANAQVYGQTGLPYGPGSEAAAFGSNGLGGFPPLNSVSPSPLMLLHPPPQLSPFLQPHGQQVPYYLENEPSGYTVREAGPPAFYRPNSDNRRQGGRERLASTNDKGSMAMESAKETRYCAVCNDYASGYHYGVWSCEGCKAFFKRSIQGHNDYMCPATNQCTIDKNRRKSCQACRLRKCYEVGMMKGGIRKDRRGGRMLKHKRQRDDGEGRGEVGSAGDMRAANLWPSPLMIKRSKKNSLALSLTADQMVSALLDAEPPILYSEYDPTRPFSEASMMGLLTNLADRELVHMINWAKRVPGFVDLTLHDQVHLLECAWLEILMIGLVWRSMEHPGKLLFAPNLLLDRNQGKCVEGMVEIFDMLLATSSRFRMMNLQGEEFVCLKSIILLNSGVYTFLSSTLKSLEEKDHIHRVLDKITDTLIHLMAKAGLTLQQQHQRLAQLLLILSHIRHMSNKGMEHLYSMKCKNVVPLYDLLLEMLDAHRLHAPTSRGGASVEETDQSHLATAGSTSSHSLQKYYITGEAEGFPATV
Procedure, shortened: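 VM7Luc4E2 cells (endogenous full-length ER-alpha, stable 4xERE-luciferase) were grown 5 days in phenol red-free medium with charcoal-stripped FBS, then exposed 22 h at 37C to compounds plus 0.1 nM (final) 17beta-estradiol; ONE-Glo luminescence read-out.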

[18] = qHTS assay to identify small molecule antagonists of the estrogen receptor alpha (ER-alpha) signaling pathway using the BG1 cell line in the presence of 0.1 nM 17-beta-estradiol - cell viability counter screen (AID 1259241); note: nearly all actives have a fitted effect of over 40% in size
Procedure, shortened: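 Estradiol-stimulated (0.1 nM) VM7Luc4E2 cells exposed to compounds 22 hr; viability measured by fluorescence of cleaved CellTiter-Fluor substrate after 30 min.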

[19] = qHTS assay to identify small molecule phospholipidosis (PLD) inducers (AID 1259344; active = well fitted curve in the direction sought with a large enough effect; an effect the other way counts as inactive or inconclusive)
Procedure, shortened: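 Quantitative HTS in HepG2: compound plus LipidTOX Red dye for 24 h, paraformaldehyde fixation with Hoechst 33342, widefield high-content imaging; amiodarone as positive and DMSO as negative control.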
% is set by controls: 0 for no effect and ±100 for the full control effect.

CC(C)C(=O)c1ccccc1
inactive: Potency [1] | outcome [2] | Potency [3] | Potency [4] | outcome [5] | Potency [6] | Potency [7] | Potency [8] | Potency [9] | outcome [10] | Potency [11] | Potency [12] | Potency [13] | Potency [14] | Potency [15] | Potency [16] | Potency [17]

CCCCCCCC[Si](OCC)(OCC)OCC
inactive: Potency [1] | outcome [2] | Potency [3] | Potency [4] | outcome [5] | Potency [6] | Potency [7] | Potency [8] | Potency [9] | outcome [10] | Potency [11] | Potency [12] | Potency [13] | Potency [14] | Potency [15] | Potency [16]

O=P(O)(O)OCC(O)CO (configuration not stated)
inactive: Potency [1] | outcome [2] | Potency [3] | Potency [4] | outcome [5] | Potency [6] | Potency [7] | Potency [8] | Potency [9] | outcome [10] | Potency [11] | Potency [12] | Potency [13] | Potency [14] | Potency [15] | Potency [18] | Potency [17] | outcome [19]

C[C@H]1O[C@H](O[C@H]2[C@H](O)[C@@H](O)[C@@H](O[C@H]3[C@H](O)[C@@H](O)[C@H](O)O[C@@H]3CO)O[C@@H]2CO)[C@H](O)[C@@H](O)[C@@H]1N[C@H]1C=C(CO)[C@@H](O)[C@H](O)[C@H]1O
inactive: Potency [1] | outcome [2] | Potency [3] | Potency [4] | outcome [5] | Potency [6] | Potency [7] | Potency [8] | Potency [9] | outcome [10] | Potency [11] | Potency [12] | Potency [13] | Potency [14] | Potency [15] | Potency [16] | outcome [19]

N#CCCOCCOCCC#N
inactive: Potency [1] | outcome [2] | Potency [3] | Potency [4] | outcome [5] | Potency [6] | Potency [7] | Potency [8] | Potency [9] | outcome [10] | Potency [11] | Potency [12] | Potency [13] | Potency [14] | Potency [18] | Potency [16] | Potency [17]

CCCCOC(=O)C(=O)OCCCC
inactive: Potency [1] | outcome [2] | Potency [3] | Potency [4] | outcome [5] | Potency [6] | Potency [7] | Potency [8] | Potency [9] | outcome [10] | Potency [11] | Potency [12] | Potency [13] | Potency [14] | Potency [18] | Potency [16]

BrC/C=C/CBr
inactive: cytotoxicity increase [1] -13.9% [at 15.8 µM] | activity change, negative = cytotoxic [2] -0.147% [at 15.8 µM] | cytotoxicity [3] -16.1% [at 15.8 µM] | cytotoxicity increase [4] -17.2% [at 15.8 µM] | activity change, negative = cytotoxicity [5] -1.92% [at 15.8 µM] | cytotoxicity increase [6] -1.01% [at 15.8 µM] | cytotoxicity [7] -11.8% [at 15.8 µM] | cytotoxicity increase [8] -16.5% [at 15.8 µM] | cytotoxicity increase [9] 1.66% [at 15.8 µM] | activity change, negative = cytotoxic [10] 4.65% [at 15.8 µM] | activity change, negative = cytotoxicity [11] 0.605% [at 15.8 µM] | activity change, negative = cytotoxicity [12] -6.32% [at 15.8 µM] | activity change [13] 4.41% [at 15.8 µM, active compounds read high] | activity change, negative = cytotoxicity [14] 4.43% [at 15.8 µM] | activity change, negative = cytotoxicity [18] 5.53% [at 19 µM] | viability change, negative = cytotoxic [16] 0.0069% [at 19 µM]

C=COCCOCCOC=C
inactive: Potency [1] | outcome [2] | Potency [3] | Potency [4] | outcome [5] | Potency [6] | Potency [7] | Potency [8] | Potency [9] | outcome [10] | Potency [11] | Potency [12] | Potency [13] | Potency [14] | Potency [18] | Potency [16]

COc1ccc(NS(=O)(=O)c2ccc(N)cc2)nn1
inactive: Potency [1] | outcome [2] | Potency [3] | Potency [4] | outcome [5] | Potency [6] | Potency [7] | Potency [8] | Potency [9] | outcome [10] | Potency [11] | Potency [12] | Potency [13] | Potency [14] | Potency [15] | outcome [19]

NC(=O)C1(N2CCCCC2)CCN(CCCC(=O)c2ccc(F)cc2)CC1
inactive: Potency [1] | outcome [2] | Potency [3] | Potency [4] | outcome [5] | Potency [6] | Potency [7] | Potency [8] | Potency [9] | outcome [10] | Potency [11] | Potency [12] | Potency [13] | Potency [14] | Potency [15] | Potency [16] | Potency [17] | outcome [19]

CCCCCCCCCCCCC1CO1 (configuration not stated)
inactive: Potency [1] | outcome [2] | Potency [3] | Potency [4] | outcome [5] | Potency [6] | Potency [7] | Potency [8] | Potency [9] | outcome [10] | Potency [11] | Potency [12] | Potency [13] | Potency [14] | Potency [18] | Potency [16] | Potency [17]

FC(F)(F)c1ccc(Cl)cc1Cl
inactive: Potency [1] | outcome [2] | Potency [3] | Potency [4] | outcome [5] | Potency [6] | Potency [7] | Potency [8] | Potency [9] | outcome [10] | Potency [11] | Potency [12] | Potency [13] | Potency [14] | Potency [16]

CCOC(=O)CC(CC(=O)OCC)(OC(C)=O)C(=O)OCC
inactive: Potency [1] | outcome [2] | Potency [3] | Potency [4] | outcome [5] | Potency [6] | Potency [7] | Potency [8] | Potency [9] | outcome [10] | Potency [11] | Potency [12] | Potency [13] | Potency [14] | Potency [18]

F[Si-2](F)(F)(F)(F)F
inactive: Potency [1] | outcome [2] | Potency [3] | Potency [4] | outcome [5] | Potency [6] | Potency [7] | Potency [8] | Potency [9] | outcome [10] | Potency [12] | Potency [13] | Potency [14] | Potency [15] | Potency [18] | Potency [16] | Potency [17] | outcome [19]
